Experimental data taken from the supplement of paper PMC10849652.
Targets with a hit are over-represented here; the source holds about 8,800 in all. About 0.5% of all pairs of compound and target were hits.

compound: NC1(c2ccc(-c3nc4ccn5c(=O)[nH]nc5c4cc3-c3ccccc3)cc2)CCC1; test: log2 fold change, soluble protein after heating vs DMSO (PISA); higher = thermal stabilisation; K562 lysate, 10 uM; active = over 0.2 and 3.5 SD of the protein, either way, in both replicates (recomputed)
In short: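 Following dounce homogenisation of K562 pellets in PBS pH 7.4 with 1 mM MgCl2, crude extract at 1 mg/mL protein was incubated for 30 min with 10 μM compound. Aliquots were then heated for 3 min over 48°C-58°C and pooled, NP-40 was added to 0.5% at 4°C, and soluble protein was recovered as the supernatant at 21,000xg for 90 min. Channel-sum-equalised TMTpro 16plex LC-MS/MS quantified this protein. Each value, from duplicates, is a log-two fold change in thermal stability relative to solvent controls.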

Chain of UniProt Q12933 (Q12933 whole entry, looked up): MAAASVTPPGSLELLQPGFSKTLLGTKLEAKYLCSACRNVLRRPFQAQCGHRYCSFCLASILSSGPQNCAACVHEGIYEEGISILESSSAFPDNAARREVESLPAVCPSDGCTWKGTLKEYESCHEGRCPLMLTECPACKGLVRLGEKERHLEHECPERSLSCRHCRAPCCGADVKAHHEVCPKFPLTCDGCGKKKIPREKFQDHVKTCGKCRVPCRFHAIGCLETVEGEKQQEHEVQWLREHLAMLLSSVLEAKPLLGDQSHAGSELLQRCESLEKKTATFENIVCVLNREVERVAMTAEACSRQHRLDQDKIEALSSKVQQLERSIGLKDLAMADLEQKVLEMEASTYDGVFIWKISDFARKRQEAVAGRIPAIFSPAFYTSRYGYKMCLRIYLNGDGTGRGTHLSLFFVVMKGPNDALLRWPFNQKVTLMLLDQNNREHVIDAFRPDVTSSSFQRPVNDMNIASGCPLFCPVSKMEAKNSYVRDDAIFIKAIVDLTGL
Chain of UniProt P67936 (P67936 whole entry, looked up): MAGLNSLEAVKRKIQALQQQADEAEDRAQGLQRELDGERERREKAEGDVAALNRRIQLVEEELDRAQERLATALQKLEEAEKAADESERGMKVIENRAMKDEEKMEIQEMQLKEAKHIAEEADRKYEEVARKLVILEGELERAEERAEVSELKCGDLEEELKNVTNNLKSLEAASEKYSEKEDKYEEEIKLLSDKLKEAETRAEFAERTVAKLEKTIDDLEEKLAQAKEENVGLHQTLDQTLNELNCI
Chain of UniProt P48553 (P48553 whole entry, looked up): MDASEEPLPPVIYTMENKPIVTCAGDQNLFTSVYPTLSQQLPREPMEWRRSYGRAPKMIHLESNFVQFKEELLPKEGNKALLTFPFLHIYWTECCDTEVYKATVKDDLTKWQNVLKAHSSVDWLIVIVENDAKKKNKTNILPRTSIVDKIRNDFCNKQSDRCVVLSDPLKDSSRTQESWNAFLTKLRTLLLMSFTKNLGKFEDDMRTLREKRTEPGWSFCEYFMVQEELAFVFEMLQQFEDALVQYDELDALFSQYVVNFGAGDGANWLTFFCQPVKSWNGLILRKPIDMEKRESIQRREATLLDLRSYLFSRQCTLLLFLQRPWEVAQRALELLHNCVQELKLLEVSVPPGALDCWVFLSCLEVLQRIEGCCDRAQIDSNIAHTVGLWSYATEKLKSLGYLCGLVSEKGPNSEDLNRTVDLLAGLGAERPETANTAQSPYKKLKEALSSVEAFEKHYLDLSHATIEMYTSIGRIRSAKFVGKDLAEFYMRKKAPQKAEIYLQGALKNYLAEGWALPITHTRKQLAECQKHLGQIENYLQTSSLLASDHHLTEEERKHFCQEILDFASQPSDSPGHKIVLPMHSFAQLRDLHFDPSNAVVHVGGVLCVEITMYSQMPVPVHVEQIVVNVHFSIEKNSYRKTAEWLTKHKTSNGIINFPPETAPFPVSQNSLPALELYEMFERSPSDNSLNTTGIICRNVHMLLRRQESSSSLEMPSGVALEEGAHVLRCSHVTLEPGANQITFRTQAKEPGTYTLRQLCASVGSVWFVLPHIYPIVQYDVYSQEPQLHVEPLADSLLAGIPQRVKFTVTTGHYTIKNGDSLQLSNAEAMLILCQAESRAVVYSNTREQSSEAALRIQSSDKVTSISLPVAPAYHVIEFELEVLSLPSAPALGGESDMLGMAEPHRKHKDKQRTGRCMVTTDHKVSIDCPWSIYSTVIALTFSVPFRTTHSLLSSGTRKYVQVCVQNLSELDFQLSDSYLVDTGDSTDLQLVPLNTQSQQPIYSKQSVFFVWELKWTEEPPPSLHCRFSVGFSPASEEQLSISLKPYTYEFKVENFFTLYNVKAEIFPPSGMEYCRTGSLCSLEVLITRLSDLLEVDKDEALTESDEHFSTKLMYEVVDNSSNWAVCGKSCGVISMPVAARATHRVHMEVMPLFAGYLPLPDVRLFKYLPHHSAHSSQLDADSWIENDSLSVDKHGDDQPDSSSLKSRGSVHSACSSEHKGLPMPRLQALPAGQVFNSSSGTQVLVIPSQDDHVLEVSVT
Chain of UniProt P28289 (P28289 whole entry, looked up): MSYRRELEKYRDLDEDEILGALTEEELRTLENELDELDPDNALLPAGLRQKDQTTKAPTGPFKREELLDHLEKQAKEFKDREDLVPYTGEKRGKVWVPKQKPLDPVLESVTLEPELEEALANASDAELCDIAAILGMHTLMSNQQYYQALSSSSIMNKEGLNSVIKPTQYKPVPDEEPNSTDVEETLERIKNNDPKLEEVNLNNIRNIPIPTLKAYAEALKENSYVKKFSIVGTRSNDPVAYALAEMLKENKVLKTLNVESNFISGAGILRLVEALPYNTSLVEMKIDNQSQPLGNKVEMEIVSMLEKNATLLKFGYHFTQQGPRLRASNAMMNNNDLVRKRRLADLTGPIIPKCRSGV
Chain of UniProt Q9Y5K5 (Q9Y5K5 whole entry, looked up): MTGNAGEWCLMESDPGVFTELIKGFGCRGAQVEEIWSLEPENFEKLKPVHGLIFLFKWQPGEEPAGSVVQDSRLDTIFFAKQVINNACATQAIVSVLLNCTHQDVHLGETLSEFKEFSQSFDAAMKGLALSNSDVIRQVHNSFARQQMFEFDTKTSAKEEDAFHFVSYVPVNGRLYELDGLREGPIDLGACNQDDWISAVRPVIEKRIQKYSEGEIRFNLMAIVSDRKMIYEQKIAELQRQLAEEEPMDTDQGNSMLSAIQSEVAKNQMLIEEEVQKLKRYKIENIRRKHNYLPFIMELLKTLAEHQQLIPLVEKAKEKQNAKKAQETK
Chain of UniProt O60704 (O60704 whole entry, looked up): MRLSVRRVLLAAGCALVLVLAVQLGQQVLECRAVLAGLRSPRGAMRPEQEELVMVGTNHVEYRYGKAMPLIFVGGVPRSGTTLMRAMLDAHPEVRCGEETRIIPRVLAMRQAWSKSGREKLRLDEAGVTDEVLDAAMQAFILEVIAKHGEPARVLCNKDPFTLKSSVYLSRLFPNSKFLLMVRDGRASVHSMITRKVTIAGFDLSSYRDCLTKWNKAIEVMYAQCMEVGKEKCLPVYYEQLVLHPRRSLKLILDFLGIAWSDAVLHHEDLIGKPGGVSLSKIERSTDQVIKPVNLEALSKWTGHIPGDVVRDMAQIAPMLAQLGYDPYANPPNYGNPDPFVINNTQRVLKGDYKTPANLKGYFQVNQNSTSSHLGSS
Chain of UniProt Q9UPN9 (Q9UPN9 whole entry, looked up): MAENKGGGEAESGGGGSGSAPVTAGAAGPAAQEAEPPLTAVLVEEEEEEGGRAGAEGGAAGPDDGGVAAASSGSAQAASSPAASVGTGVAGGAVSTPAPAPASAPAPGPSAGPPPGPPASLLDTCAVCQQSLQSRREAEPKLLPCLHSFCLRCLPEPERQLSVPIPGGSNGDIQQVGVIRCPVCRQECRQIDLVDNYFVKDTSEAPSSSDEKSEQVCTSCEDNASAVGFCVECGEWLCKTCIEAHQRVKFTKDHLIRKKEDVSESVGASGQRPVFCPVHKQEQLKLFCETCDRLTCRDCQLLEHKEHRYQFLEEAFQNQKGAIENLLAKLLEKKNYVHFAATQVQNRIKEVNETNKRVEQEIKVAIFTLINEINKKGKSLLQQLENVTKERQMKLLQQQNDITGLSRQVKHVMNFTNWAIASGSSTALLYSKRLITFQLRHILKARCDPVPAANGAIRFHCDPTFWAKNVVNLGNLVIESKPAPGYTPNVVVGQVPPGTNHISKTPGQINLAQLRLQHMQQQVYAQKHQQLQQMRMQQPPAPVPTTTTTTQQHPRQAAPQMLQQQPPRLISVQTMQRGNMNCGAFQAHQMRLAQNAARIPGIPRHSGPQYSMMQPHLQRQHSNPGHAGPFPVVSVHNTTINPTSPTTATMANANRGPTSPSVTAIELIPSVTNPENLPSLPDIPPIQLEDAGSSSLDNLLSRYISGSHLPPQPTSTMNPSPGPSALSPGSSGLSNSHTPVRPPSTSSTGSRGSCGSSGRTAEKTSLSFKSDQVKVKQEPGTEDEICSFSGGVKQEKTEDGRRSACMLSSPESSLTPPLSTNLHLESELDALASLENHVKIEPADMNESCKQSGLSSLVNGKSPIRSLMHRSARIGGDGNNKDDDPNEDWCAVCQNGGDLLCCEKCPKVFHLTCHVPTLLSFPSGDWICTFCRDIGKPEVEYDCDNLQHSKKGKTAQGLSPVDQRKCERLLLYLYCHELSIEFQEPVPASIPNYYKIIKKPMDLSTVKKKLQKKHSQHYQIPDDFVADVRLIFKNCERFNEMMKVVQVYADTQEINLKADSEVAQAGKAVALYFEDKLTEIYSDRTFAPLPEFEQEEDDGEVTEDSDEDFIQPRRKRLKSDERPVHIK
Chain of UniProt Q9NX07 (Q9NX07 whole entry, looked up): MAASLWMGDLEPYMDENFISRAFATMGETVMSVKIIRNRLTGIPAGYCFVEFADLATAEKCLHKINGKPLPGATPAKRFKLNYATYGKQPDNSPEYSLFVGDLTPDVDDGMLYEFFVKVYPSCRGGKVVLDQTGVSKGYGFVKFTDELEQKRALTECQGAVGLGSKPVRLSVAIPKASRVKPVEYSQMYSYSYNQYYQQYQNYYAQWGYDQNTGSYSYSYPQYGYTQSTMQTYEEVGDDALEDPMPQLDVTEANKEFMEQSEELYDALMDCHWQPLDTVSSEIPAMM
Chain of UniProt P68363 (P68363 whole entry, looked up): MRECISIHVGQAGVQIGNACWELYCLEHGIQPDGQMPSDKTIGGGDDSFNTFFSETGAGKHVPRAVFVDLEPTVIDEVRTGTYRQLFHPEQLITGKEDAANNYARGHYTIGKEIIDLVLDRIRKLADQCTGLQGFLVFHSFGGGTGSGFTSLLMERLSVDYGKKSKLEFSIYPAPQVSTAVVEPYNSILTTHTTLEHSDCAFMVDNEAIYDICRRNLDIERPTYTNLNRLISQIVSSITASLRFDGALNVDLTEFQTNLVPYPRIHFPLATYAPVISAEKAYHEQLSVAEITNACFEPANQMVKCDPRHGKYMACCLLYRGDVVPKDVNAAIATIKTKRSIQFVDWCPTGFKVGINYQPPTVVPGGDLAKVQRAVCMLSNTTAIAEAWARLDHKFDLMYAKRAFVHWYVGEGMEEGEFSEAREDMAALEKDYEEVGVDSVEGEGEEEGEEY

log2 fold change, inactive:
TBCE (UniProt Q15813) -0.041
TNPO3 (UniProt Q9Y5L0) -0.01
TRIM33 (UniProt H0Y612) -0.106
TPST2 (UniProt O60704) -0.087
UBR4 (UniProt Q5T4S7) -0.001
TTK (UniProt P33981) -0.057
TP53RK (UniProt Q96S44) -0.013
TUBGCP3 (UniProt Q96CW5) 0.012
UBR3 isoform 4 (UniProt Q6ZT12) -0.039
TRIM33 isoform 2 (UniProt Q9UPN9) -0.025
TOE1 (UniProt Q96GM8) -0.01
UBA1 (UniProt P22314) -0.011
TUBB1 (UniProt Q9H4B7) -0.019
TUBGCP2 isoform 4 (UniProt Q9BSJ2) -0.016
TPM4 isoform 2 (UniProt P67936) 0.02
TMOD1 (UniProt P28289) -0.015
TRAPPC10 (UniProt P48553) -0.05
TRMT12 (UniProt Q53H54) 0.004
TSPAN13 (UniProt O95857) 0.132
UBE2H (UniProt P62256) -0.041
TLE3 isoform 5 (UniProt Q04726) 0.058
TSFM (UniProt P43897) -0.026
TRMT2A (UniProt Q8IZ69) -0.012
TUBA1B (UniProt P68363) -0.013
TUT4 (UniProt Q5TAX3) -0.002
TBL2 (UniProt Q9Y4P3) -0.037
TK1 (UniProt P04183) -0.003
TTC5 (UniProt Q8N0Z6) 0.001
TRNAU1AP (UniProt Q9NX07) -0.013
UBR5 (UniProt O95071) -0.009
TRAF2 isoform 2 (UniProt Q12933) -0.016
UCHL5 isoform 3 (UniProt Q9Y5K5) 0.003
TRIM23 (UniProt P36406) 0.037
TRIM11 (UniProt Q96F44) -0.023
